Where “and” joins values, the source holds several entries; their conditions need not be identical. Equal entries are not always repeated. In all, about 360,000 compounds went through this assay and about 2,100 (0.58%) were called active.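 The calls were made as follows: active = inhibition above a per-plate cutoff, the mean of that plate's test compounds plus 3 SD (cut at about 27% in these data); inactive = the rest.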 Only a selection was taken, and actives are over-represented in it overall.
The compounds below were run against Muscarinic acetylcholine receptor M5 (Homo sapiens) (UniProt P08912) (assay: CHRM5 blockers of acetylcholine calcium response – CHO cells, Fluo-8 calcium fluorescence, primary screen (AID 624040;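 also: 0% = acetylcholine EC80 with DMSO and 100% = DMSO without agonist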)). Details: CHO-hM5 cells, ACh EC80, at 3 µM, active compounds read high.
Muscarinic acetylcholine receptor M5 (Homo sapiens), sequence (P08912 whole entry, looked up): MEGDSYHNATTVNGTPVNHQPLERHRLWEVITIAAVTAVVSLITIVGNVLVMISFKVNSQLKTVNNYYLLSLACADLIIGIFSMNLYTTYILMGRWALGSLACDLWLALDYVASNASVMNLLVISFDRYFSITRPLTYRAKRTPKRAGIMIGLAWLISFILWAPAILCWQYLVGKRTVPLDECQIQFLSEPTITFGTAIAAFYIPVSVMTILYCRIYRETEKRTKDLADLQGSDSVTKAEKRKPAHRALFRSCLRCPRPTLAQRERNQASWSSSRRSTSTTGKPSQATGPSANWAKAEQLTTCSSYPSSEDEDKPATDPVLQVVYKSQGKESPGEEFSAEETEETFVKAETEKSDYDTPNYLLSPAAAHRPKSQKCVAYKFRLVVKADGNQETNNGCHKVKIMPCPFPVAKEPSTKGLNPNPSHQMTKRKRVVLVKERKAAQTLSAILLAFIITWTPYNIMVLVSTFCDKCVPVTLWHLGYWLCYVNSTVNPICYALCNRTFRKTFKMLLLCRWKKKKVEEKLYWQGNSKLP

Row | SMILES | inhibition
1 | C[C@@H](CN1CCC[C@H]1CN1C(N)=NC[C@@H]1Cc1ccccc1)N1C[C@@H](Cc2ccccc2)N(CCCC2CCCC2)C1=N | 28.9% (active)
2 | Cn1c(CCCOc2ccc(Cl)cc2Cl)n[nH]c1=S | 6.7% (inactive)
3 | CC(C)C(=O)N1CCN(CCN=CC2=C(O)CC(c3ccco3)CC2=O)CC1 (centres undefined) | -10.8% (inactive) and 8.17% (inactive)
4 | COC(=O)c1ccccc1NC(=O)CN(Cc1ccccc1)S(C)(=O)=O | -12.2% (inactive)
5 | CCn1ncc(CNC(=O)C2(C)CC2(Br)Br)c1C (centres undefined) | 4.36% (inactive)
6 | CN1CCC[C@@H]1CCO[C@](C)(c1ccccc1)c1ccc(Cl)cc1 | 98.5% (active)
7 | CC(C)C[C@H](NC(=O)N1CCn2c1nc1ccccc12)C(=O)NC1CC1 | 0.78% (inactive)
8 | O=C(O)CCC(=O)Nc1ccc(OCC2CCCO2)cc1 (centres undefined) | -4.56% (inactive)
9 | O=C(CSc1nccc(=O)[nH]1)Nc1ccc(N2CCOCC2)c(Cl)c1 | 12.6% (inactive)
10 | Cc1ccc(N2CC(C(=O)NCCS(=O)(=O)N3CCN(c4ccccc4)CC3)CC2=O)cc1 (centres undefined) | 8.26% (inactive)
11 | CC(=O)Nc1ccc(NC(=O)C(C)OC(=O)C2CC(=O)N(CCc3ccccc3)C2)cc1 (centres undefined) | 7.46% (inactive)
12 | CN(C)Cc1ccccc1C1(O)c2ccccc2CSc2ccccc21 (centres undefined) | 18.8% (inactive)
13 | CC(=O)NC(c1cccs1)c1cc(Br)c2cccnc2c1O (centres undefined) | -3.57% (inactive)
14 | Cc1cc(Br)ccc1NC(=O)c1sc2ncn(CC(=O)N3CCN(c4ccccn4)CC3)c(=O)c2c1C | -9.8% (inactive)
15 | CC(C)CN(C(=O)Cn1c(=O)cnc2ccccc21)C1CCS(=O)(=O)C1 (centres undefined) | 99.6% (active)
16 | CC(=O)CC(CC(=O)NC1CCCCC1)c1ccccc1 (centres undefined) | 8.42% (inactive)
17 | CC1(C)Cc2nc3sc4c(SCC(=O)NC(c5ccccc5)c5ccccc5)ncnc4c3cc2CO1 | -8.35% (inactive)
18 | CN(C)CCNC(=O)c1ccc(Cl)c2cc3ccccc3nc12 | 0.61% (inactive)
19 | CC1=C(C)CC(C(=O)NNC(=O)c2csc3c2CCC(C(C)(C)C)C3)C(C(=O)O)C1 (centres undefined) | -0.27% (inactive)
20 | CCOc1ccc(N2C(=O)CC(N(CCc3ccc(OC)c(OC)c3)C(=S)Nc3ccccc3)C2=O)cc1 (centres undefined) | 30.8% (active)
21 | COc1ccc(CN2CC(C(=O)NC3CCCCC3)CC2=O)cc1 (centres undefined) | -0.55% (inactive)
22 | O=C(CSc1nc(-c2ccccc2)cs1)Nc1cccc([N+](=O)[O-])c1 | 14.8% (inactive)
23 | Cc1cc(Br)ccc1NC(=O)c1cnc(N2CCN(c3ccccn3)CC2)c2ccccc12 | 27.7% (active)
24 | O=C(NCc1ccccc1)C1CCCN(c2nc3ccsc3c(=O)s2)C1 (centres undefined) | -8.79% (inactive)
25 | COc1ccc(CC(=O)Nc2nc(-c3ccc(F)c(F)c3)cs2)cc1OC | 32.4% (active)

Row | SMILES | inhibition
26 | O=C(OCc1nnc(-c2ccccc2)o1)c1ccc2c(c1)C(=O)N(CCc1ccccc1)C2=O | 5.45% (inactive)
27 | OC[C@@H]1CN(Cc2ccc3c(c2)OCO3)C[C@H](n2cnc3c(NCc4ccco4)ncnc32)O1 | -1.64% (inactive)
28 | COc1cccc(C(O)c2nc(-c3ccc(C)c(C)c3)cs2)c1 (centres undefined) | 2.71% (inactive)
29 | CN(C)CCNc1ccc(-c2n[nH]c(=O)c3ccccc23)cc1[N+](=O)[O-] | 5.87% (inactive)
30 | FC(F)(F)Oc1ccccc1C(c1nnnn1C1CCCCC1)N1CCN(C/C=C/c2ccccc2)CC1 (centres undefined) | -11.2% (inactive)
31 | O=C(NCc1ccccc1CN1CCCC1)C1CCN(S(=O)(=O)c2ccc(Cl)cc2)CC1 | 1.2% (inactive)
32 | CCN(CC)S(=O)(=O)c1ccc(N(C)Cc2ccc(C(F)(F)F)cc2)nc1 | 29% (active)
33 | COc1cccc(CNC(=O)CCC2CCCN(C(=O)c3ccoc3C)C2)c1 (centres undefined) | 12.6% (inactive)
34 | CC(C)c1ccc(NC(=O)CCN2C(=O)c3ccc([N+](=O)[O-])cc3C2=O)cc1 | -6.62% (inactive)
35 | CCN(CC)C(=O)C1CCC(C)(C(=O)O)C1(C)C (centres undefined) | 8.62% (inactive)
36 | O=C(Cc1ccc(Cl)c(Cl)c1)Nc1ccc(SC(F)F)cc1 | 33.6% (active)
37 | Cc1ccccc1CSc1nnc(-c2ccccn2)n1N | -0.16% (inactive)
38 | COc1cc(C(=O)N2CCOC23CCN(Cc2ccccc2)CC3)cc(OC)c1OC | 4.88% (inactive)
39 | CCCNC(=O)NCc1ccc(N2CCCC2=O)cc1 | -1.94% (inactive)
40 | CC(=O)c1ccc(S(=O)(=O)N(C)CCCC(=O)N(C)Cc2ccccc2F)cc1 | -0.62% (inactive)
41 | CCC(=O)c1ccc(N2CCN(C(=O)c3cc([N+](=O)[O-])ccc3F)CC2)c(F)c1 | 17.6% (inactive)
42 | c1ccc2cc3[nH]c(CN4CCCCC4)nc3cc2c1 | 7.88% (inactive)
43 | CN(c1ccccc1)S(=O)(=O)c1cccc(C(=O)NNC(=O)c2ccncc2)c1 | 1.22% (inactive)
44 | CC(C)c1ccc2oc(=O)cc(CN3CCN(Cc4ccccc4)CC3)c2c1 | 27.9% (active)
45 | Cc1cc2cc(CNC(=O)c3cccs3)ccc2[nH]1 | 97.7% (active)
46 | CCOc1cc(C(=O)Nc2ccc(S(=O)(=O)Nc3cnc4ccccc4n3)cc2)cc(OCC)c1OCC | 0.97% (inactive)
47 | N#C/C(=C/c1ccc(N2CCCCC2)o1)C(=O)NCCc1c[nH]c2ccccc12 | 31.6% (active)
48 | CSc1ncccc1C(=O)OCC(=O)N1CCOCC1 | -6.57% (inactive)
49 | CN1CCC(=NNC(=O)c2ccc(N(Cc3ccc(Cl)cc3)S(C)(=O)=O)cc2)CC1 | -3.74% (inactive)

Reference: PubChem BioAssay AID624040 (The Scripps Research Institute Molecular Screening Center, 2012)
